This passage reports growth results from PubChem BioAssay (NCI).

The panel holds about 83,000 compounds, 20% with a hit somewhere; the sample as a whole holds those more often.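 How to read the values: 0–100, growth inhibition (40 = 60% inhibited); 0, no net growth; -100 to 0, cell death (-40 = 40% of starting cells died; -100 = all dead).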 A number with no mark means an inactive call. Calls of active or inactive are those of the source. Rule for the calls: active = growth percent below 10; inactive = the rest.

Test systems include RPMI-8226 leukemia; OVCAR-8 ovarian; OVCAR-5 ovarian; OVCAR-4 ovarian; SK-OV-3 ovarian; IGROV1 ovarian; OVCAR-3 ovarian; HS 578T breast; T-47D breast; BT-549 breast; MDA-MB-435 melanoma; SW-620 colon; MCF7 breast; HCT-116 colon; HCC-2998 colon; KM12 colon; NCI/ADR-RES ovarian.
Holding throughout (experiment): NCI-60 one-dose screen, 48 h (100 = growth as untreated, 0 = no growth, -100 = all killed)
Details in all cases: 10 µM unless noted

In the case of `CCOC(=O)c1c(NCC(=O)Nc2ccc(Br)cc2)sc2c1CCCC2`, the growth was 27% with RPMI-8226 leukemia; 36.5% in the assay on OVCAR-8 ovarian; 27.2% in the assay with OVCAR-5 ovarian; 35.5% in the assay with OVCAR-4 ovarian; 66.9% with SK-OV-3 ovarian; 22% with IGROV1 ovarian. In addition, the growth with OVCAR-3 ovarian was 10.3%; in the assay with HS 578T breast, 57.5%; in the assay with T-47D breast, 30.9%; with BT-549 breast, 23.9%; in the assay on MDA-MB-435 melanoma, 42.9%; in the assay on SW-620 colon, 8.98% (active). Besides, the growth with MCF7 breast is 11.9%; in the assay with HCT-116 colon, 7.99% (active); in the assay on HCC-2998 colon, 67.9%; in the assay with KM12 colon it was 70.2%.

With `COc1cc(C2CC(c3ccc(Nc4nc(NCCO)nc(Nc5ccc(Cl)cc5)n4)cc3)=Nc3c(N)nc(N)nc3N2)cc(OC)c1OC` (stereo unspecified), the growth is 37.5% in the assay with RPMI-8226 leukemia; 47.6% with OVCAR-8 ovarian; 119% with OVCAR-5 ovarian; 65.2% in the assay on OVCAR-4 ovarian; 125% in the assay with SK-OV-3 ovarian; 62.5% with IGROV1 ovarian. Moreover, the growth was 35% in the assay on HS 578T breast; 103% in the assay with NCI/ADR-RES ovarian; 54.5% in the assay with T-47D breast; 52.1% in the assay on BT-549 breast; 74.6% in the assay with MDA-MB-435 melanoma; 51.6% with SW-620 colon. For the same molecule, the growth in the assay on MCF7 breast is 42.7%; in the assay on HCT-116 colon, 23.6%; in the assay on HCC-2998 colon, 94.5%; in the assay with KM12 colon it was 61.9%.

`CCN1C(=O)N(CC)C2SC(N/N=C/C=C/c3ccccc3OC)=NC21` (stereo unspecified): the growth in the assay on RPMI-8226 leukemia is 14.3%; in the assay on OVCAR-8 ovarian, 22.3%; in the assay with OVCAR-5 ovarian, 37.7%; in the assay with OVCAR-4 ovarian, 68.6%; with SK-OV-3 ovarian it was 52.8%; with IGROV1 ovarian, 21.4%. The growth was -39.6% (active) with OVCAR-3 ovarian; 27.1% in the assay with HS 578T breast; 11.9% with NCI/ADR-RES ovarian; 67.3% in the assay with T-47D breast; 18.7% with BT-549 breast; -16.7% (active) with MDA-MB-435 melanoma. Also, the growth in the assay on SW-620 colon is 20.4%; with MCF7 breast it was 12.9%; in the assay on HCT-116 colon, 6.23% (active); in the assay on HCC-2998 colon, 8.41% (active); in the assay with KM12 colon it was 11.6%.

Take `O=c1cc(-c2ccccc2)nc2sc(-c3c[nH]c4ccc(F)cc34)nn12`: the growth was 71.9% in the assay on RPMI-8226 leukemia; 62% with OVCAR-8 ovarian; 77.2% in the assay with OVCAR-5 ovarian; -14.1% (active) with OVCAR-4 ovarian; 56.6% with SK-OV-3 ovarian; 85.4% in the assay on IGROV1 ovarian. Also, the growth is -4.32% (active) in the assay on HS 578T breast; 60.6% with NCI/ADR-RES ovarian; 27.2% with T-47D breast; 56.7% in the assay with BT-549 breast; 63.7% in the assay on MDA-MB-435 melanoma; 60.9% with SW-620 colon. In addition, the growth with MCF7 breast is 57.9%; in the assay with HCT-116 colon, 57.2%; in the assay with HCC-2998 colon it was 83.4%; with KM12 colon it was 84.2%.

Take `COc1ccc([C@H]2[C@H](O)C(=O)N2c2cc(OC)c(OC)c(OC)c2)cc1Cl`: the growth in the assay with RPMI-8226 leukemia is 19%; in the assay with OVCAR-8 ovarian, -12.7% (active); in the assay on OVCAR-5 ovarian, 30.3%; in the assay with OVCAR-4 ovarian, 74.4%; in the assay with SK-OV-3 ovarian, 27.3%; in the assay on IGROV1 ovarian it was 22.8%. In addition, the growth in the assay with HS 578T breast is 13.6%; in the assay on NCI/ADR-RES ovarian it was -10.6% (active); with T-47D breast it was 69.9%; with BT-549 breast it was 1.85% (active); in the assay with MDA-MB-435 melanoma, -0.621% (active); in the assay with SW-620 colon, 17.8%. Also, the growth in the assay on MCF7 breast is 9.61% (active); in the assay with HCT-116 colon it was 2.62% (active); with HCC-2998 colon, 13.8%; with KM12 colon, 11.3%.

`COc1cc(/C=N/n2cnc3oc(-c4ccccc4)cc3c2=N)cc(CN2CCCCC2)c1O`: the growth in the assay with RPMI-8226 leukemia is -30.4% (active); with OVCAR-8 ovarian, -38.7% (active); in the assay on OVCAR-5 ovarian it was -81% (active); in the assay with OVCAR-4 ovarian it was -63.1% (active); in the assay on SK-OV-3 ovarian, 105%; in the assay with IGROV1 ovarian, -82.5% (active). Also, the growth with OVCAR-3 ovarian was 114%; in the assay on HS 578T breast, -35.9% (active); with NCI/ADR-RES ovarian, -0.827% (active); in the assay with T-47D breast, -33.1% (active); in the assay with BT-549 breast, -55.4% (active); in the assay on MDA-MB-435 melanoma, -91.8% (active). Moreover, the growth in the assay with SW-620 colon is -70% (active); with MCF7 breast it was -80.5% (active); in the assay with HCT-116 colon, -89.1% (active); in the assay on HCC-2998 colon it was -46.8% (active); in the assay on KM12 colon, -72.6% (active).

With `O=C1c2c(c3c4cc(O)ccc4oc3c3[nH]c4ccccc4c23)C(=O)N1O`, the growth in the assay on RPMI-8226 leukemia was 4.71% (active); in the assay with OVCAR-8 ovarian, 12.1%; in the assay with OVCAR-5 ovarian, 72.5%; in the assay with OVCAR-4 ovarian it was 22%; in the assay on SK-OV-3 ovarian it was -17% (active); in the assay on IGROV1 ovarian, 0.286% (active). For the same molecule, the growth in the assay with HS 578T breast is -8.67% (active); in the assay on NCI/ADR-RES ovarian, 40.7%; in the assay on T-47D breast, -17% (active); in the assay with BT-549 breast, -9.43% (active); in the assay with MDA-MB-435 melanoma it was -13.8% (active); with SW-620 colon, 4.5% (active). Besides, the growth in the assay with MCF7 breast is 6.15% (active); in the assay on HCT-116 colon it was -45.8% (active); in the assay with HCC-2998 colon, 34.6%; in the assay on KM12 colon it was -17.2% (active).

`COCCOc1ccc(-c2csc(NC(C)=O)n2)cc1NS(=O)(=O)c1cccc2c(N(C)C)cccc12`: the growth is 69.6% in the assay with RPMI-8226 leukemia; 97.6% in the assay with OVCAR-8 ovarian; 105% in the assay with OVCAR-5 ovarian; 86.8% in the assay with OVCAR-4 ovarian; 119% in the assay on SK-OV-3 ovarian; 77.1% in the assay on IGROV1 ovarian. Further, the growth was 88% in the assay with HS 578T breast; 84.4% in the assay with NCI/ADR-RES ovarian; 67.7% in the assay with T-47D breast; 105% with BT-549 breast; 105% in the assay with MDA-MB-435 melanoma; 111% with SW-620 colon. In addition, the growth is 85% with MCF7 breast, 88.2% with HCT-116 colon, 113% in the assay with HCC-2998 colon and 97.1% in the assay with KM12 colon.

Turning to `COc1ccc(/C(C)=C(\c2ccc(Cl)cc2)c2ccc(OCCN)cc2)cc1`, the growth in the assay with RPMI-8226 leukemia is 67.1%; in the assay on OVCAR-8 ovarian, 88.7%; in the assay on OVCAR-5 ovarian, 83.8%; with OVCAR-4 ovarian, 90.3%; with SK-OV-3 ovarian, 131%; with IGROV1 ovarian it was 77.8%. Besides, the growth in the assay on HS 578T breast was 89%; in the assay on NCI/ADR-RES ovarian, 89.1%; in the assay with T-47D breast, 95.2%; in the assay with BT-549 breast it was 91.7%; with MDA-MB-435 melanoma, 76.9%; in the assay with SW-620 colon, 36.4%. Further, the growth in the assay with MCF7 breast is 72.4%; in the assay on HCT-116 colon, 42.3%; in the assay with HCC-2998 colon, 30.2%; in the assay with KM12 colon it was 78.2%.
